# Bioassay records: PubChem BioAssay, National Center for Advancing Translational Sciences (NCATS)
# Sampled rows, rich in hits. Any-hit rate of the full collection: about 7.2%.
# HEK cytotox: kills HEK 293 cells. hit rate 6.6% among 94,000. AID 1345083. Potency, µM (titrated, usually from 115 µM), without a hit: at the highest dose activity change, negative = cytotoxicity, usual class: inhibitors. HEK 293 viability, ATP luminescence (CellTiter-Glo), 48-72 h; also: nearly all actives have a fitted effect of over 60% in size
#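 ATP-coupled CellTiter-Glo luminescence served as viability read-out, recorded 10 min after reagent addition at room temperature. HEK 293 cells, 250 cells/well, had been incubated with pintool-transferred compound for 48 or 72 hr at 37 degree Celsius.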
# SNCA expr inhib: inhibitors of alpha-synuclein (SNCA) gene expression | HEK-293 SNCA-luciferase knock-in, luminescence, 24 h | Potency, µM (top dose mostly 57.2 µM), for inactives: at the highest dose activity change, negative = inhibition, usual class: inhibitors | hit rate 0.17% among 140,000;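 also: plate controls were DMSO cells for no effect and cell-free wells for full effect; nearly all actives have a fitted effect of over 45% in size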
# FLuc inh: blocks purified firefly luciferase enzyme activity; Potency, µM (doses to about 115 µM), actives largely listed as inhibitors; P08659; purified P. pyralis luciferase, luminescence, biochemical; hit rate 2.5% among 76,000; also: nearly all actives have a fitted effect of over 65% in size
#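 Cell-free enzyme assay, 10nM P. pyralis luciferase, luciferin and ATP each at 10uM. Inhibition profiled over a 6-point titration, read as luminescence.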
# 3T3 cytotox: NIH 3T3 cell cytotoxicity. NIH 3T3 viability, CellTiter-Glo ATP luminescence, 48-72 h. Potency, µM (doses to about 96.7 µM), inactives show top-dose activity change, negative = cytotoxicity, most hits filed as inhibitors. hit rate 4.3% among 94,000. AID 1345082; also: nearly all actives have a fitted effect of over 55% in size
#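 ATP-dependent luminescence (CellTiter-Glo) served as the viability signal for NIH 3T3 cells treated with compound for 48 or 72 hr at 37 °C.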
# NPR1 antag: human Npr1 receptor antagonism; P16066; HEK293 hNpr1 GloSensor cGMP, ANP-stimulated luminescence; Potency, µM (series often up to 46.3 µM), for inactives: at the top dose activity change, negative = inhibition, usual class: inhibitors; hit rate 1.6% among 76,000; AID 1347048; calls by dose curve; also: nearly all actives have a fitted effect of over 60% in size
# Target sequence (P16066 whole entry, looked up): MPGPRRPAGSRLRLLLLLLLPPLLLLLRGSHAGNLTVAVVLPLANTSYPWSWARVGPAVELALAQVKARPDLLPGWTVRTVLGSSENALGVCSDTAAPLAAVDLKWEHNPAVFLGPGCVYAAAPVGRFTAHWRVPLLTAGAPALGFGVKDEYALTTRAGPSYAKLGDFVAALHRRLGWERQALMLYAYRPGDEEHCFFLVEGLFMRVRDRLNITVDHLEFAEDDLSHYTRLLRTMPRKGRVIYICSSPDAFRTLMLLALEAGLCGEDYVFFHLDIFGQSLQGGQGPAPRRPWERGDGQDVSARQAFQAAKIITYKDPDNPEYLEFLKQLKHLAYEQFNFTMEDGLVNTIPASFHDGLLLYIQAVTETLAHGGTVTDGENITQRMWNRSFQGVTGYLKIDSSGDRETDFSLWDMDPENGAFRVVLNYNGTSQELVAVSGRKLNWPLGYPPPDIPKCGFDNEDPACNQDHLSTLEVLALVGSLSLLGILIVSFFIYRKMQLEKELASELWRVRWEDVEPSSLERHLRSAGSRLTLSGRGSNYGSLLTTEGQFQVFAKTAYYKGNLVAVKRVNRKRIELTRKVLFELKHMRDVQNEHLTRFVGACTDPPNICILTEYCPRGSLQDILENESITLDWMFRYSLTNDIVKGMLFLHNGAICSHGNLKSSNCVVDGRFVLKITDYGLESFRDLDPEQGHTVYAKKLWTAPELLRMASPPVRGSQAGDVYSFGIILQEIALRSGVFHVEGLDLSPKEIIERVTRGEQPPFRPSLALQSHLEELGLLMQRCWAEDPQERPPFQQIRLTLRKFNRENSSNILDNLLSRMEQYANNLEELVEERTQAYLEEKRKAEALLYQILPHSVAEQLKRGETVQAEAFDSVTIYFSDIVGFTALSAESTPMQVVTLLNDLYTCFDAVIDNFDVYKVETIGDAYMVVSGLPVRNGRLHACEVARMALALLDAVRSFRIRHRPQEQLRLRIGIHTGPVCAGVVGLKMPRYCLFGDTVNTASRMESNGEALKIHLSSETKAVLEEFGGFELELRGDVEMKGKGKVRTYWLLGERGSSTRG
#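 Compound pre-incubated 30 min at room temperature on GloSensor-loaded HEK293 cells stably carrying hNpr1 and the pGS-40F cGMP biosensor. Stimulation uses hNppA at 0.1 nM final; luminescence is taken at baseline and 20 min post-agonist.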
# SNCA viab count: reduces viability of HEK-293 SNCA reporter cells; Potency, µM (highest dose often 57.1 µM), for inactives: top-dose activity change, negative = cytotoxicity, most hits filed as cytotoxic; HEK-293-SNCA-luc viability, GF-AFC fluorescence, 24 h; hit rate 0.12% among 150,000;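 also: 0% = DMSO-treated cells and -100% = medium-only wells without cells; nearly all actives have a fitted effect of over 30% in size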
#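 Cytotoxicity counterscreen: after 24 h compound treatment of genome-edited SNCA-luciferase HEK-293 cells, live-cell protease substrate GF-AFC read by fluorescence after 30 min; activity scaled between DMSO (0%) and medium-only (-100%), curves Hill-fitted.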
# Active calls of the source: *; i = inactive; ? = inconclusive; · = no result given; ! = not confirmed by another sample; [ ] = remark or other dose. Unless noted, calls follow the shape of the dose curve; as a rule, active = well fitted curve in the direction sought with a large enough effect; inconclusive = small, poorly fitted or top-dose-only effect, or another doubt; inactive = no such curve, though single readings can be large; an effect the other way counts as inactive or inconclusive. Unless noted, % is scaled to controls: 0 for no effect and ±100 for the full control effect; potency is read from the fitted curve at half-maximal effect.
SMILES,HEK cytotox,SNCA expr inhib,FLuc inh,3T3 cytotox,NPR1 antag,SNCA viab count
O=[S+]1([O-])NCC2(CCCN(Cc3ccc(Cl)cc3)C2)Oc2ncccc21 (stereo unspecified),89.1µM*,-12.9%,·,?,·,-2.6%
CN1CCN(c2ccc(-c3noc([C@@H]4CCCN4CCCc4ccccc4)n3)cn2)CC1,?,8.8%[87.6 µM],i,39.8µM*,4.0%[70.6 µM],7.9%[87.6 µM]
COc1ccc(C)cc1Nc1nc(-c2ccc(OC)c(OC)c2)no1,?,101.8%,?,?,-4.3%,-8.7%
COCCN1C(=O)[C@@H]2C[C@@H](CN2Cc2ccccc2)Oc2ccccc21,?,-30.1%[87.6 µM],i,-22.7%[138 µM],-1.3%[70.6 µM],3.3%[87.6 µM]
COc1ccc(-c2ccccc2NC(=O)C2CCCN(Cc3c(O)cccc3OC)C2)cc1 (stereo unspecified),20µM*,?,i,?,?,-18.6%
COc1ccc(CN2Cc3[nH]nc(-c4cccnc4OC)c3CC2=O)cc1,70.8µM*,-11.2%[87.6 µM],i,?,0.8%[70.6 µM],-2.6%[87.6 µM]
CCC(=O)Nc1ccc(C2(C(=O)N3CCC(N4CCCCC4)CC3)CCCCC2)cc1,-25.2%,-18.2%,i,-17.1%,-2.4%,-0.3%
Cc1ccc(C(=O)N2CCCC(C(=O)N3CCCC(c4nc5ccncc5[nH]4)C3)C2)cc1 (stereo unspecified),-26.4%,5.2%,·,-24.8%,·,-4.8%
COC1CCOC2(CCN(C(=O)Cn3c(=O)oc4ccccc43)CC2)C1 (stereo unspecified),-1.2%,?,i,-1.0%,27.6%,-1.7%[12.5 µM]
CCN1c2cc(C(=O)Nc3ccc(F)c(Cl)c3)ccc2C(=O)N2CCCCCC21 (stereo unspecified),15.8µM*,?,i,31.6µM*,-7.3%,7.3%[12.5 µM]
COc1cccc(N2C(=O)NC(=NC3CCCCC3)C23CCN(C(=O)c2ccc(C(F)(F)F)cc2)C3)c1 (stereo unspecified),i,?,·,?,·,9.2%
CCN1CC(CN(C)Cc2cn(-c3ccccc3C)nc2-c2ccc(OC)c(F)c2)CC1=O (stereo unspecified),22.4µM*,-15.0%,i,?,0.0%,?
CC(C)N1CCC[C@H]1c1nc(-c2ccc(N3CCN(C)CC3)nc2)no1,-13.4%[172 µM],-1.9%[87.6 µM],i,-0.7%[138 µM],5.1%[70.6 µM],9.1%[87.6 µM]
O=C(CN1CCOC(c2ccc(F)cc2)C1)NCc1ccccn1 (stereo unspecified),-8.6%,1.7%,i,-5.3%,0.5%,2.0%
O=C(NCC1CCCCC1)C1CCN(c2nccc(Nc3ccccc3Cl)n2)CC1,35.5µM*,?,·,31.6µM*,·,-10.7%[12.5 µM]
CC(C)(C)c1ccc(-c2cc(C[C@H]3CNCC[C@H]3CC(=O)Nc3nccs3)no2)cc1,?,?,i,8.91µM*,1.9%,?
C=C(C(=O)OC[C@H]1O[C@@H](OC(=O)/C=C/c2ccccc2)[C@H](O)[C@@H](O)[C@@H]1O)C(O)CO (stereo partly specified),·,·,·,·,·,-2.9%[23.9 µM]
Cn1nc(C2CCCN(C(=O)Nc3ccc4c(c3)OCCO4)C2)n(C2CCCC2)c1=O (stereo unspecified),12.1%,38.9%,31.6µM*,2.0%,-1.8%,-9.5%
COc1cccc(CN2C[C@@H](CO)[C@H](c3ccncc3)C2)c1OC,89.1µM*,-10.9%,i,-19.4%,3.2%,-27.7%
COCCN1Cc2ccc(NCC(C)C)nc2C(C)(C(=O)Nc2ccc(OC)cc2)C1 (stereo unspecified),?,-18.9%[87.6 µM],?,44.7µM*,-9.6%[70.6 µM],?
COc1cccc(Nc2cc(CN3CCC(C)(NC(C)=O)CC3)cc(OC)c2)c1,112µM*,-18.9%[87.6 µM],i,100µM*,-1.2%[70.6 µM],9.5%[87.6 µM]
COc1ccc(-c2cccc(CCOc3cnc4c(ccn4CC(=O)O)c3)c2)c(C)c1,?,-5.0%[87.6 µM],i,-12.1%[138 µM],-0.2%[70.6 µM],0.8%[87.6 µM]
CC(C)Cc1ccc(CN2CCC3(Cc4ccccc4CNC3=O)C2)cc1 (stereo unspecified),-37.7%,4.9%,·,?,·,14.8%
C[C@@H](NC(=O)C1=C[C@@H](NC(=O)Cc2cccs2)[C@@H](O)[C@H](O)C1)C(N)=O,i,-10.6%[87.6 µM],i,i,6.1%[70.6 µM],1.7%[87.6 µM]
Cc1[nH]cnc1CN1CCCC(C(=O)Nc2ccc(-c3cccc(F)c3)cc2)C1 (stereo unspecified),25.1µM*,-3.9%,i,?,6.0%,3.3%
SMILES,HEK cytotox,SNCA expr inhib,FLuc inh,3T3 cytotox,NPR1 antag,SNCA viab count
O=C(c1ccccc1)N1CCCC(c2nc(C3CCOCC3)no2)C1 (stereo unspecified),4.0%,13.1%,i,-3.2%,-9.2%,-9.0%
COc1ncccc1-c1cnc2[nH]cc(CC(=O)N3CCOCC3)c2c1,?,28.9%[87.6 µM],i,?,?,-6.0%[87.6 µM]
O=C(Nc1ccc(F)c(F)c1)c1cc2n(n1)CC(c1ccc(Cl)cc1)OC2 (stereo unspecified),?,14.6%,i,?,?,3.8%
Cc1cc(=O)n(CC(=O)Nc2ccc(C)c(C)c2)c(N(C)Cc2ccccc2)n1,?,-7.5%,i,?,?,-0.9%
CCCNC(=O)N(C1CCOCC1)C1CCN(S(=O)(=O)c2ccccc2CC)CC1,-29.3%,2.3%,i,-31.6%,-6.0%,0.8%
CN1CCN(c2ccc(C(=O)Nc3n[nH]c4ccc(Cc5cc(F)cc(F)c5)cc34)c(NC3CCOCC3)c2)CC1,·,?,·,·,·,27µM*!
CNc1ccc(-c2noc([C@@H]3CCCN3Cc3cccc(OC)c3)n2)cn1,-23.8%[172 µM],40.8%[87.6 µM],?,-21.7%[174 µM],-2.3%[70.6 µM],-7.9%[87.6 µM]
Cn1c(CNC(=O)c2cccc(C3CCNC3)c2)nc2ccccc21 (stereo unspecified),-21.4%,15.0%,i,?,0.6%,?
CCOc1ccc(NC(=O)c2sc3nc4c(cc3c2N)CCCCCC4)cc1,·,21.5%,·,·,·,4.6%
Cn1nccc1-c1cc2c(cn1)CN(Cc1ccncc1)CCN2,?,?,i,-39.0%[138 µM],-5.1%[70.6 µM],11.7%[87.6 µM]
Clc1cccc(CN2CC[C@H](c3nc4ccccc4s3)C2)c1,100µM*,118.7%[87.6 µM],50.1µM*,?,3.3%[70.6 µM],1.3%[87.6 µM]
O=C(Nc1cnc(-c2ccccc2)nc1)c1ccco1,-4.8%,83.3%,11.2µM*,-3.5%,-13.1%,12.4%
Cc1nc(-c2ccc(Cl)cc2)n(Cc2ccccc2F)c(=O)c1CCO,44.7µM*,-18.0%,i,?,3.2%,-11.4%
COc1ccc(-c2[nH]nc3ncc(-c4cccnc4)nc23)cc1F,?,2.82µM*,i,?,-3.0%[70.6 µM],?
Cc1ccc([S+](=O)([O-])NC2CCCN(Cc3ccc(-c4cc(C)cc(C)c4)cc3)C2)cc1 (stereo unspecified),39.8µM*,-16.8%,·,?,·,-1.5%
CC(c1ccon1)N(C)C(=O)c1csc2nc(-c3cccc(C(F)(F)F)c3)cn12 (stereo unspecified),?,30.1%,i,?,2.9%,-1.7%
